The text below walks through data of PubChem BioAssay.

A number with no mark means an inactive call. For some of these results: Measured potencies and affinities stand elsewhere. The source made the active and inactive calls. Unless noted, no rule for the calls is given here.

Experiment [1] in a line: antimalarial activity against Dd2 strain (AID 2302;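 active = growth inhibition above 50% at the single 2 µM test dose, taken to imply half-maximal potency below 2 µM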;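 also: 0% = DMSO untreated growth and 100% = chloroquine plus artemisinin killed control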). As to conditions: P. falciparum Dd2 in RBCs, LDH growth readout, 72 h; at 2 µM; hits give high values.
The nature of experiment [2]: HepG2 cytotoxicity, primary screen, cytotoxicity control for P. falciparum antimalarial project, cell-based, ATP luminescence (AID 2303;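 active = inhibition above 50%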;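 also: 0% = DMSO wells and 100% = digitonin-killed cells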). As to conditions: HepG2 viability, 24-48 h, at 10 µM, hits give high values.
For experiment [3], the target named is L-lactate dehydrogenase (Plasmodium falciparum (isolate CDC / Honduras)) (UniProt Q27743). The experiment can be described thus: PfLDH activity inhibition – cell lysate, 3D7 strain, counter-screen for P. falciparum growth inhibition project (AID 2304).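 Also: 0% = vehicle and 100% = reference inhibitor.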 As to conditions: P. falciparum 3D7 crude extract, LDH APAD/NBT absorbance; at 2 µM; hits give high values.
Sequence of L-lactate dehydrogenase (Plasmodium falciparum (isolate CDC / Honduras)) (Q27743 whole entry, looked up): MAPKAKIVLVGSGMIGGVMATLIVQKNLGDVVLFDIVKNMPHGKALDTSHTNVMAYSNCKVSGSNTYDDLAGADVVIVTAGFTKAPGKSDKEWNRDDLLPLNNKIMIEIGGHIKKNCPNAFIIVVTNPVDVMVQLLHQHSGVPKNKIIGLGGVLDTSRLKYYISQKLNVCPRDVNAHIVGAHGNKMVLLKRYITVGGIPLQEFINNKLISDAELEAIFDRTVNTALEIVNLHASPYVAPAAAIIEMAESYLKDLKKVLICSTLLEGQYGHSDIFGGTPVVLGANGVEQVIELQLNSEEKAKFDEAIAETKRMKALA
Experiment [4] in a line: inhibition of 3D7 malaria parasite growth – strain 3D7 (AID 2306).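 Also: 0% = DMSO wells and 100% = chloroquine plus artemisinin control wells.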 The following applies: P. falciparum 3D7 erythrocytic growth, LDH absorbance, 72 h; at 2 µM; hits give high values.
Experiment [5] addresses Calcium-dependent protein kinase 1 (Plasmodium falciparum (isolate 3D7)) (UniProt P62344). The experiment can be described thus: PfCDPK1 kinase inhibitors, biochemical, TCAMS library (AID 1159585; cut-off not given, nearly all actives have IC50 up to about 0.98 µM;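 also: inhibitors leave more ATP so luminescence rises with inhibition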). The following applies: recombinant PfCDPK1, Kinase-Glo ATP depletion luminescence.
Experiment [6] has as its target Plasmodium falciparum protein kinase 6 (PK6, PF3D7_1337100) (UniProt Q8IDW1). The experiment can be described thus: PfPK6 kinase inhibitors, biochemical, TCAMS library (AID 1159586). As to conditions: recombinant PfPK6, Kinase-Glo ATP depletion luminescence.
Experiment [7] has as its target Protein kinase 7 (PK7), Plasmodium falciparum 3D7 (PF3D7_0213400) (UniProt Q7YTF7). The experiment can be described thus: inhibition of Plasmodium PK7 catalytic activity – biochemical, TCAMS antimalarial set, Kinase-Glo luminescence (AID 1159587). As to conditions: recombinant PfPK7, Kinase-Glo ATP depletion luminescence.
Experiment [8] concerns the target Calcium-dependent protein kinase 4 (Plasmodium falciparum (isolate 3D7)) (UniProt Q8IBS5). The experiment can be described thus: PfCDPK4 kinase inhibitors, biochemical, TCAMS library (AID 1159588; cut-off not given, nearly all actives have IC50 up to about 0.91 µM). As to conditions: recombinant PfCDPK4, Kinase-Glo ATP depletion luminescence. (In general: In Kinase-Glo more light means more ATP remaining.)

Sequence of Protein kinase 7 (PK7), Plasmodium falciparum 3D7 (PF3D7_0213400) (Q7YTF7 1-343): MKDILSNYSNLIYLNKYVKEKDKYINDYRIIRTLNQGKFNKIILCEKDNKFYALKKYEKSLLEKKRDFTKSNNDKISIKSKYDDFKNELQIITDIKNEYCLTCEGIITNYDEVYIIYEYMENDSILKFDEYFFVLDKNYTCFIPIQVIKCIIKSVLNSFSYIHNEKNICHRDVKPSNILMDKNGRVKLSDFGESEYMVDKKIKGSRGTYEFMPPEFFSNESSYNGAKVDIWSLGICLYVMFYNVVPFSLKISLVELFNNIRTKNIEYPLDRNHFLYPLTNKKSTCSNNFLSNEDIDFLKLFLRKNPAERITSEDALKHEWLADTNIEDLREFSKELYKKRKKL
Sequence of Calcium-dependent protein kinase 1 (Plasmodium falciparum (isolate 3D7)) (P62344 whole entry, looked up): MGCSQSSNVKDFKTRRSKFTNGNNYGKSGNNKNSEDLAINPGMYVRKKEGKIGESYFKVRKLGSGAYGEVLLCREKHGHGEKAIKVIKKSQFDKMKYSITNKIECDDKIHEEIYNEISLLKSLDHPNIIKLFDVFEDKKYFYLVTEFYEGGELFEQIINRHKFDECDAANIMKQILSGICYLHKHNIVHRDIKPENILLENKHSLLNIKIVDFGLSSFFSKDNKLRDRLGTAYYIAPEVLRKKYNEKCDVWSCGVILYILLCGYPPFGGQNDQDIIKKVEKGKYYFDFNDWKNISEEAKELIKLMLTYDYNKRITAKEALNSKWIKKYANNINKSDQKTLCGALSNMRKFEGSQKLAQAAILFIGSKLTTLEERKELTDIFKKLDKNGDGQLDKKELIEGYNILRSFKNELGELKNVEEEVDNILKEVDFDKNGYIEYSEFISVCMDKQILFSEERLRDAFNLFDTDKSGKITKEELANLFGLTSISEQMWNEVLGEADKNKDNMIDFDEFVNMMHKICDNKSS
Sequence of Calcium-dependent protein kinase 4 (Plasmodium falciparum (isolate 3D7)) (Q8IBS5 whole entry, looked up): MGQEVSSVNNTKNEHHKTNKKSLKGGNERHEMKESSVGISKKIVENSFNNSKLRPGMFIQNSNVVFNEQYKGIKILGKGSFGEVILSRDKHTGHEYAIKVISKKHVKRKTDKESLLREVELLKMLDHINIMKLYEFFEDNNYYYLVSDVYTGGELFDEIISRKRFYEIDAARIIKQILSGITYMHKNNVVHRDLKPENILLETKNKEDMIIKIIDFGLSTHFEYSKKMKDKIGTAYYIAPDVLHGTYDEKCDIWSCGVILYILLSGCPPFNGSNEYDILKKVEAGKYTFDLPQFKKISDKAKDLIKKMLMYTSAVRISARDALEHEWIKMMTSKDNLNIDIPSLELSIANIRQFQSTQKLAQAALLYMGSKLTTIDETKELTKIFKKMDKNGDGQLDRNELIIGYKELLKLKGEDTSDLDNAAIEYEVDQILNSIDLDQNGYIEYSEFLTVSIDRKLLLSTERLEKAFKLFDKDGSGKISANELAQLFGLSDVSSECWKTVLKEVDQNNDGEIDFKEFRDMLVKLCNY
Sequence of Plasmodium falciparum protein kinase 6 (PK6, PF3D7_1337100) (Q8IDW1 1-305): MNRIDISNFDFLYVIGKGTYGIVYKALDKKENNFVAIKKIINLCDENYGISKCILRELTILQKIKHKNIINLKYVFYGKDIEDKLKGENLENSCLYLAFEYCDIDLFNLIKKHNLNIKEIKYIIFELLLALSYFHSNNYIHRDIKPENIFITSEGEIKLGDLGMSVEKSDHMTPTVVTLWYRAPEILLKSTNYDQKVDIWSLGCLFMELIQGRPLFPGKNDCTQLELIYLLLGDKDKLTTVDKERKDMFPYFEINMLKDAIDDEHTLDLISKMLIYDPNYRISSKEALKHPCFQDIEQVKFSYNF

On to `NC(=O)c1ccccc1Nc1nc(Nc2ccc(N3CCOCC3)cc2)ncc1[N+](=O)[O-]`, for which the growth inhibition in experiment [1] was 96% (active); in experiment [4], 98% (active). Also, the inhibition in experiment [2] is 53% (active); in experiment [3], 1%. Besides, the outcome in experiment [5], in experiment [6], in experiment [7] and in experiment [8] was inactive.

For `O=C(c1cc(-c2ccccc2O)on1)N1CCN(C(c2ccccc2)c2ccccc2)CC1`, the growth inhibition in experiment [1] is 88% (active); in experiment [4], 97% (active). Also, the inhibition in experiment [2] was 12%; in experiment [3], 1%. For the same compound, the result in experiment [5], in experiment [6], in experiment [7] and in experiment [8] was inactive.

`CCCCN1CC[C@@H](CCC(O)c2cc(OCCC)nc3ccc(OC)cc23)[C@@H](CC)C1` (stereo not given in full): the growth inhibition is 99% (active) in experiment [1] and 100% (active) in experiment [4]. Further, the inhibition in experiment [2] was 23%; in experiment [3] it was -4%. Also, the result in experiment [5], in experiment [6], in experiment [7] and in experiment [8] was inactive.

Take `Cc1nc(C)c(CC(=O)Nc2ccc(-c3cccc(-c4nc5c(C)cccc5[nH]4)c3)cc2)s1`: the results for the growth inhibition in experiment [1] and in experiment [4] were 38% and 101% (active), respectively. Moreover, the inhibition in experiment [2] was 41%; in experiment [3], -1%. The outcome in experiment [5], in experiment [6], in experiment [7] and in experiment [8] was inactive.

On to `NC1CCN(CCNCc2cccc(-c3ccc(-c4nc5ccc(C(F)(F)F)cc5[nH]4)cc3)c2)C1` (stereo not given), for which the growth inhibition in experiment [1] is 75% (active); in experiment [4], 98% (active). Besides, the inhibition was 19% in experiment [2] and 1% in experiment [3]. The outcome in experiment [5], in experiment [6], in experiment [7] and in experiment [8] was inactive.

With `CC(CN(C)C)C(=O)Nc1ccc(-c2ccc(-c3nc4ccc(C(F)(F)F)cc4[nH]3)cc2)cc1` (stereo not given), the growth inhibition in experiment [1] was 93% (active); in experiment [4] it was 101% (active). For the same compound, the inhibition was 14% in experiment [2] and 2% in experiment [3]. Moreover, the result in experiment [5], in experiment [6], in experiment [7] and in experiment [8] was inactive.

`Cc1noc(C)c1-c1cccc(CNCc2ccc(-c3cccc(-c4nc5ccc(C(F)(F)F)cc5[nH]4)c3)cc2)c1`: the growth inhibition in experiment [1] is 97% (active); in experiment [4], 101% (active). Further, the values for the inhibition in experiment [2] and in experiment [3] were 37% and 3%, respectively. In addition, the outcome in experiment [5], in experiment [6], in experiment [7] and in experiment [8] was inactive.

For the compound `COc1ccccc1NC(=O)Nc1cccc(-c2ccc(-c3nc4c(C)cccc4[nH]3)s2)c1`, the growth inhibition was 46% in experiment [1] and 100% (active) in experiment [4]. In addition, the inhibition was 19% in experiment [2] and 3% in experiment [3]. Further, the result in experiment [5], in experiment [6], in experiment [7] and in experiment [8] was inactive.

`Nc1cc(C=Cc2ccc([N+](=O)[O-])s2)nc2ccccc12`: the growth inhibition in experiment [1] was 48%; in experiment [4] it was 98% (active). In addition, the inhibition was 89% (active) in experiment [2] and -7% in experiment [3]. For the same compound, the outcome in experiment [5], in experiment [6], in experiment [7] and in experiment [8] was inactive.

With `COc1cccc(C2CCN(CCCCNC(=O)c3ccc(NC(=O)c4ccc(Cl)cc4)cc3)CC2)c1`, the figures for the growth inhibition in experiment [1] and in experiment [4] were 40% and 99% (active), respectively. Moreover, the inhibition in experiment [2] was 18%; in experiment [3], -5%. Moreover, the result in experiment [5], in experiment [6], in experiment [7] and in experiment [8] was inactive.

With `CCOC(=O)c1c(NC(NC(=O)c2ccc(C(C)(C)C)cc2)C(Cl)(Cl)Cl)sc2c1CCCC2` (stereo not given), the growth inhibition in experiment [1] is 94% (active); in experiment [4], 98% (active). In addition, the results for the inhibition in experiment [2] and in experiment [3] were 1% and -3%, respectively. The outcome in experiment [5], in experiment [6], in experiment [7] and in experiment [8] was inactive.

Consider `O=C(Nc1nccs1)c1cc(-c2cccnc2)nc2ccc(Br)cc12`, for which the growth inhibition in experiment [1] was 79% (active); in experiment [4] it was 100% (active). Further, the inhibition in experiment [2] is 7%; in experiment [3], 5%. Further, the result in experiment [5], in experiment [6], in experiment [7] and in experiment [8] was inactive.

For `CN(CCc1ccccc1)c1ncc(-c2ccccc2CNCc2ccccc2O)cn1`, the growth inhibition in experiment [1] was 94% (active); in experiment [4], 99% (active). The inhibition in experiment [2] was 10%; in experiment [3], -2%. The result in experiment [5], in experiment [6], in experiment [7] and in experiment [8] was inactive.

Turning to `COc1ccc(-c2ccc(NC(=O)c3cccc(Cl)c3)cc2)cc1CN1CCCN(C)CC1`, the growth inhibition in experiment [1] is 50% (active); in experiment [4], 95% (active). Moreover, the inhibition was 48% in experiment [2] and 8% in experiment [3]. Moreover, the outcome in experiment [5], in experiment [6], in experiment [7] and in experiment [8] was inactive.

`O=C(NCCc1ccccc1)N(Cc1ccccc1-c1cccc(CNC2CCCC2)c1)C1CCN(Cc2ccccc2)CC1`: the growth inhibition is 87% (active) in experiment [1] and 95% (active) in experiment [4]. The inhibition in experiment [2] is 31%; in experiment [3] it was 5%. In addition, the result in experiment [5], in experiment [6], in experiment [7] and in experiment [8] was inactive.

As to `CCCC(=O)Nc1ccc(OCCCCN(Cc2ccccc2C(F)(F)F)c2ccc(C(F)(F)F)c(C#N)c2)cc1`, the growth inhibition in experiment [1] and in experiment [4] was 94% (active) throughout. Also, the inhibition in experiment [2] is 6%; in experiment [3], 0%. For the same compound, the result in experiment [5], in experiment [6], in experiment [7] and in experiment [8] was inactive.

On to `Fc1ccc2[nH]cc(CCNCc3ccc(-c4cccc(-c5nc6ccccc6[nH]5)c4)cc3)c2c1`, for which the growth inhibition in experiment [1] is 99% (active); in experiment [4] it was 100% (active). Besides, the values for the inhibition in experiment [2] and in experiment [3] were 69% (active) and -3%, respectively. For the same compound, the result in experiment [5], in experiment [6], in experiment [7] and in experiment [8] was inactive.

In the case of `Cc1nc(-c2cccc(Nc3nccc(NCC(O)c4ccccc4C)n3)c2)cs1` (stereo not given), the growth inhibition was 14% in experiment [1] and 92% (active) in experiment [4]. Besides, the values for the inhibition in experiment [2] and in experiment [3] were 38% and -2%, respectively. The outcome in experiment [5], in experiment [6], in experiment [7] and in experiment [8] was inactive.

Turning to `CCOC(=O)C(C)(C)Oc1ccc(CN(Cc2ccc(CC(C)C)cc2)C(=O)Nc2ccc(F)cc2F)c(OC)c1`, the growth inhibition is 96% (active) in experiment [1] and 97% (active) in experiment [4]. Also, the inhibition in experiment [2] was 5%; in experiment [3] it was -8%. Also, the outcome in experiment [5], in experiment [6], in experiment [7] and in experiment [8] was inactive.

On to `FC(F)(F)c1ccc2nc(-c3cccc(-c4ccc(CNCc5cnn(-c6ccccc6)n5)cc4)c3)[nH]c2c1`, for which the growth inhibition is 67% (active) in experiment [1] and 101% (active) in experiment [4]. For the same compound, the inhibition in experiment [2] is 14%; in experiment [3] it was -4%. Moreover, the outcome in experiment [5], in experiment [6], in experiment [7] and in experiment [8] was inactive.

By inhibition is commonly meant the relative decrease from the control value, in per cent.
